Data reported in the supplement of paper PMC11732987, “Enantioselective OTUD7B fragment discovery through chemoproteomics screening and high-throughput optimisation” (Communications Chemistry, 2025).

Experiments:
Experiment in all cases: log2 ratio of Biotin-Ahx-Ub-VS probe labelling (fragment/DMSO); higher = less target engagement (more negative = stronger competition), active = hit call of the paper (q ≤ 0.05, log2 ratio ≤ -1)
Conditions in all cases: compound concentration: 200 uM; treatment time: 3 h
[1] = biological target: T1, OTUD6B (UniProt Q8N6M0)
T1 sequence (whole entry): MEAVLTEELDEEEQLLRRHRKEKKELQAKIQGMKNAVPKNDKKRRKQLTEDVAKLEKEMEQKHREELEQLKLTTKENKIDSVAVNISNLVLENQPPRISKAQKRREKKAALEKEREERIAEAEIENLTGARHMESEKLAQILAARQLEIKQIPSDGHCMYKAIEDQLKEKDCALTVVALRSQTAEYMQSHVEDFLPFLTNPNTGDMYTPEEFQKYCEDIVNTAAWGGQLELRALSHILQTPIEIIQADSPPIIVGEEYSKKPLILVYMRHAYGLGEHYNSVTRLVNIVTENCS
Outline: (§1)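 Each value is an average log2 ratio of fragment to vehicle, tested by unpaired t-test. The underlying Spectronaut label-free quantities were global-median-normalised, and only proteins with ≥2 unique peptides were included. Triplicate HEK293T lysate samples (495 µg) were exposed to fragment at 200 µM or vehicle for 3 h, then to Biotin-Ahx-Ub-VS at 0.5 µM final for 1 h, before NeutrAvidin enrichment of labelled DUBs, LysC and trypsin digestion, and diaPASEF LC-MS/MS.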

[2] = biological target: T2, OTUD7B (UniProt Q6GQQ9)
T2 sequence (whole entry): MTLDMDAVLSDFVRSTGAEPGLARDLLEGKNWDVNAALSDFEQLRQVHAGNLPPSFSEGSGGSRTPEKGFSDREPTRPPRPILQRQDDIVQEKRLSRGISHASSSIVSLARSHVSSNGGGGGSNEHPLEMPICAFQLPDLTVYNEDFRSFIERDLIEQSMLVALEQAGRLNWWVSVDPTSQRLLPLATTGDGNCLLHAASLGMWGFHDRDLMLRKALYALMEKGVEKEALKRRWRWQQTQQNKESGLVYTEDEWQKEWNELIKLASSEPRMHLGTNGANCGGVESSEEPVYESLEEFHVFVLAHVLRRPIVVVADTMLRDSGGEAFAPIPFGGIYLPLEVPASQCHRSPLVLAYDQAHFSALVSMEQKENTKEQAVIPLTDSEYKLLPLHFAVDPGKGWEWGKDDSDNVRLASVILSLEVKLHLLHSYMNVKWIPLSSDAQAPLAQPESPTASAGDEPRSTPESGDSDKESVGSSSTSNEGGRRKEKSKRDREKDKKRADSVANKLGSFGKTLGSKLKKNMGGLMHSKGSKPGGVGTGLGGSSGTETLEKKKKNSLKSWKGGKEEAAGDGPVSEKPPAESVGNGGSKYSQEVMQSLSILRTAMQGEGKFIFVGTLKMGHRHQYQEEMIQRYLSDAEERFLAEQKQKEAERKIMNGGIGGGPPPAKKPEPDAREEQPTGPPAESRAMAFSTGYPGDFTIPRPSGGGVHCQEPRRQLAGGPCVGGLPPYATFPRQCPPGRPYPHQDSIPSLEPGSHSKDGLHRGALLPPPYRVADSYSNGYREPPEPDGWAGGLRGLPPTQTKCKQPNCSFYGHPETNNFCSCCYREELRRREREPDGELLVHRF
Outline: as §1

[3] = biological target: PRPF8 (UniProt Q6P2Q9)
Outline: as §1

[4] = biological target: T3, PSMD7 (UniProt P51665)
T3 sequence (whole entry): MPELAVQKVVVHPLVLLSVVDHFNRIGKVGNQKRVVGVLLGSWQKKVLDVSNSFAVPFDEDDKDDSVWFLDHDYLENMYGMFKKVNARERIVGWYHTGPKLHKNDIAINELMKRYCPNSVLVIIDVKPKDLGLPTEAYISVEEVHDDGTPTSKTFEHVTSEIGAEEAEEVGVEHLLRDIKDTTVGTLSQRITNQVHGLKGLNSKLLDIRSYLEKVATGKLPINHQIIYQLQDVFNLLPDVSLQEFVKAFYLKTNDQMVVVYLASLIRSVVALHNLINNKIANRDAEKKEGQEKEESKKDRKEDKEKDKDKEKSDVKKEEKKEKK
Outline: as §1

[5] = biological target: UCHL1 (UniProt P09936)
Outline: as §1

[6] = biological target: T4, UCHL3 (UniProt P15374)
T4 sequence (whole entry): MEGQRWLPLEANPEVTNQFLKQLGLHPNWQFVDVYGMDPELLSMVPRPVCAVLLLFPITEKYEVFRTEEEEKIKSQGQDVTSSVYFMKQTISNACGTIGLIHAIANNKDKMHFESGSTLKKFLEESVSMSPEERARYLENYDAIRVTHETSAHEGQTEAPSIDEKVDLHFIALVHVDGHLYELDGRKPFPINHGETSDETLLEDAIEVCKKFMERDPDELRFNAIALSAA
Outline: as §1

[7] = biological target: T5, UCHL5 (UniProt Q9Y5K5)
T5 sequence (whole entry): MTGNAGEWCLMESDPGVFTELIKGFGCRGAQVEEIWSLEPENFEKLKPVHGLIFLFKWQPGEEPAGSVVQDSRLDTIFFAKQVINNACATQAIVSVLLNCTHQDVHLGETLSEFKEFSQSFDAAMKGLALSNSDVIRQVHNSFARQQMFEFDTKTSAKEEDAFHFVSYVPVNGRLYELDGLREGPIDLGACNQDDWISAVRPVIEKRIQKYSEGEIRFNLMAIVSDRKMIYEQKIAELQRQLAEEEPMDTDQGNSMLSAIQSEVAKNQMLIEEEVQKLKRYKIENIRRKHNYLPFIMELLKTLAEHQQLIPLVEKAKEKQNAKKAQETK
Outline: as §1

[8] = biological target: USP10 (UniProt Q14694)
Outline: as §1

[9] = biological target: T6, USP15 (UniProt Q9Y4E8)
T6 sequence (whole entry): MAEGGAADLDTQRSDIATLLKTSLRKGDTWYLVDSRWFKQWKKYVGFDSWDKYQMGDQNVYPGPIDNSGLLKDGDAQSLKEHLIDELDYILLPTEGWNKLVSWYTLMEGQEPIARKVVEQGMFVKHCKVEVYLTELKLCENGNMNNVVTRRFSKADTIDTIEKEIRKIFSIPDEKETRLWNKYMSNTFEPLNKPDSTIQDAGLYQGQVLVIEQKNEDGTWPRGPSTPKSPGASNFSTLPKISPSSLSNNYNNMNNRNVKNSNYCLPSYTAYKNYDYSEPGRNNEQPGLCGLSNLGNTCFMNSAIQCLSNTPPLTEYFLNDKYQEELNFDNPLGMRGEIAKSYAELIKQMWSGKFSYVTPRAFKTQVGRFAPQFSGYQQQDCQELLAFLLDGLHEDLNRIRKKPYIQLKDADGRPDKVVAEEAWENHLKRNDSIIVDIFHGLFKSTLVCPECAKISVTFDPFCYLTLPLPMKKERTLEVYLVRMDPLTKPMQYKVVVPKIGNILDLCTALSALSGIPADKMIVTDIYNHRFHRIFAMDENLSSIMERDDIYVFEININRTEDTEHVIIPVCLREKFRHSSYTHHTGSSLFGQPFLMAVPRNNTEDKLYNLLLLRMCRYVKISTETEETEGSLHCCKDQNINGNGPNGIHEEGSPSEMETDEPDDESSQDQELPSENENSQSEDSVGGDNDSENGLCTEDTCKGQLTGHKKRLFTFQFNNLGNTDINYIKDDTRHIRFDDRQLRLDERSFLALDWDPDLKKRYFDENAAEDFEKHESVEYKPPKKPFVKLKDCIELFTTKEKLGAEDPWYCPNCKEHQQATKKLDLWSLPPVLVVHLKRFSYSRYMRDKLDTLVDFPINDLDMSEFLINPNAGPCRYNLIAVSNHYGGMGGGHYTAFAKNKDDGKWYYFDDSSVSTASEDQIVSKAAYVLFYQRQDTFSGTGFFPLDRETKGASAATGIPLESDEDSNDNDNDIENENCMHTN
Outline: as §1

[10] = biological target: USP16 (UniProt Q9Y5T5)
Outline: as §1

Measured: log2 ratio of Biotin-Ahx-Ub-VS probe labelling

USP10, sequence (Q14694 whole entry): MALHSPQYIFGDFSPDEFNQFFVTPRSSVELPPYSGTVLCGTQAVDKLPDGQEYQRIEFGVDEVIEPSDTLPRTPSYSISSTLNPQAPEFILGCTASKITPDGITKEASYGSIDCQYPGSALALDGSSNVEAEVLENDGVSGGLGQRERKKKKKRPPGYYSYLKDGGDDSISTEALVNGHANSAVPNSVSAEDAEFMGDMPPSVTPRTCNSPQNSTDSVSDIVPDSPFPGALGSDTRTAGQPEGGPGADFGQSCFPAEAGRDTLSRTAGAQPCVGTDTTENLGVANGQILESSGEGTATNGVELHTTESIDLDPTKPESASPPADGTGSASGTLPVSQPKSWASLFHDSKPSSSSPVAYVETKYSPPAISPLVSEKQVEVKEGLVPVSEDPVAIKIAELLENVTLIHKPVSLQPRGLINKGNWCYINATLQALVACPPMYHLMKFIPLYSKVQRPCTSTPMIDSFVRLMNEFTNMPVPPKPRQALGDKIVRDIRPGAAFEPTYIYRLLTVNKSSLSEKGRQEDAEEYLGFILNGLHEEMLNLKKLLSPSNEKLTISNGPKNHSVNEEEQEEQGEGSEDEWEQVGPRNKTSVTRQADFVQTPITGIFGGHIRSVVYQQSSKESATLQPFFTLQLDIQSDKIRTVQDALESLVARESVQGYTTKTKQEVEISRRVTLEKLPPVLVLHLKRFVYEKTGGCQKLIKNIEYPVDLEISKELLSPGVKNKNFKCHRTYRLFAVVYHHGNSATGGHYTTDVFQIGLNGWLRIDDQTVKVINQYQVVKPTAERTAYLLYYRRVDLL
USP16, sequence (Q9Y5T5 whole entry, looked up): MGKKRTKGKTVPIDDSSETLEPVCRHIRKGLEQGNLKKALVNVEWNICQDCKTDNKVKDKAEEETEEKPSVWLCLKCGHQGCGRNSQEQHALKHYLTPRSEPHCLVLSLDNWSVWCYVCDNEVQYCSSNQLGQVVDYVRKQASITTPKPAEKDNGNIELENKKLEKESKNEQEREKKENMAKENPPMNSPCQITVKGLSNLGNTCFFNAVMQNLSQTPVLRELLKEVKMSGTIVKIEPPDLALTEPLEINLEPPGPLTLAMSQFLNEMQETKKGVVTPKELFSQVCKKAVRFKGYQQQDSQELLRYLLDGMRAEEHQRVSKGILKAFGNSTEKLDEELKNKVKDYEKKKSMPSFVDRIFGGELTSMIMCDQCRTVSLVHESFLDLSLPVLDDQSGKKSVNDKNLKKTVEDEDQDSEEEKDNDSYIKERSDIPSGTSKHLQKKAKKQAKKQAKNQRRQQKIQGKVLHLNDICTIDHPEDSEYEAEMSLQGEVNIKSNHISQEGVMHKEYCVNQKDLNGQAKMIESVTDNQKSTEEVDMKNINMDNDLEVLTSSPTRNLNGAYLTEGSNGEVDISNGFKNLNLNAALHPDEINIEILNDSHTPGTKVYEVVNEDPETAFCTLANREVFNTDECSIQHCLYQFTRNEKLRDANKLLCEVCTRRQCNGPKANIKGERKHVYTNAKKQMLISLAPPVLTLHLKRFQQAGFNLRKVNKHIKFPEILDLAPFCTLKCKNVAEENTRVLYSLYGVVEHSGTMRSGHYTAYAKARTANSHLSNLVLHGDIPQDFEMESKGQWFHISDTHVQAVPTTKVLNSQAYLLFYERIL
UCHL1, sequence (P09936 whole entry, looked up): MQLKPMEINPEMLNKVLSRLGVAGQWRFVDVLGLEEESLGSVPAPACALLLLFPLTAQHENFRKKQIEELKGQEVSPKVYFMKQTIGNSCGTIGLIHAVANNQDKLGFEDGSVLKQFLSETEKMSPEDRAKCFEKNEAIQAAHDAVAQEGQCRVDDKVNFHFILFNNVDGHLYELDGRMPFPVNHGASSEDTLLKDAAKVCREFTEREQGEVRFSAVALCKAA

Cc1ccccc1C1(CNC(=O)CCl)CCOCC1
inactive: [1] -0.054 | [2] -0.293 | [3] -0.0655 | [4] -0.0606 | [6] 0.231 | [7] -0.272 | [8] -0.0236 | [9] -0.102 | [10] 0.242
active: [5] -1.45
